The source made the active and inactive calls.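 Rule for the calls: active = z-score of at least 1.8 in each of two replicates, scored against plate mean and spread of sample wells; inactive = the rest.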

The assay is described as follows: viability rescue of complex I mutant cybrids, primary screen, cell-based, galactose medium, ATP luminescence (AID 1645843).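 Note: positive z means more ATP and so rescue of galactose-driven cybrid death.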 The settings on record: complex I mutant cybrid cells, 72 h, active compounds read high.
Turning to `CCn1cc(-c2cc(C(=O)N3CCCCCC3)c3ccc(C)c(C)c3n2)cn1`, the z-score is 1.92 (active). As for `COc1cccc(CN2CCN(c3ccc4cccc(OC)c4n3)CC2)c1`, the z-score was -0.86 (inactive). Turning to `CC(C)CN1CCC(CNCc2ccc(C#CC(C)(C)O)s2)CC1`, the z-score is -1.05 (inactive). For the molecule `CC(Cc1cccnc1)n1cnc2sc3c(c2c1=O)CCCCC3` (stereo not given), the z-score was 0.91 (inactive). Turning to `CCC(Nc1ncc(C)c(-c2cnn(C)c2)n1)c1nc2ccc(C)cc2[nH]1` (stereo not given), the z-score was -0.955 (inactive). The value for `Cc1cc(C)c(-n2cccn2)c(-c2nc3c(cnn3C(C)C)[nH]2)c1` was -0.485 (inactive); that for `c1ccc(CC2CCN(C3CCSC3)CC2)cc1` (stereo not given) was -0.3 (inactive); that for `CCn1cc(CN(C(=O)c2cnc3ccccn3c2=O)C(C)C)cn1` was 0.18 (inactive).

On to `CCCC(NC(=O)c1ccc(C#N)cc1)c1ccccc1` (stereo not given), for which the z-score is -0.32 (inactive). Regarding `CCn1cnc(NC(=O)NC2CCN(Cc3ccncc3)CC2)n1`, the z-score was 3.54 (active). Turning to `Cc1cccc(-n2cc(-c3ccn(CC(=O)Nc4ccnn4C)n3)cn2)c1`, the z-score was 1.22 (inactive). In the case of `CN1CCN(Cc2cnc3ccccc3c2)CC1CCO` (stereo not given), the z-score is 0 (inactive). `CC(C)Cc1cn(C2CCN(C3Cc4ccccc4C3)CC2)nn1`: the z-score was -0.99 (inactive). With `COc1ccc(-c2cccc(C(=O)c3nccn3C)c2)c(C)c1`, the z-score was -0.555 (inactive). For `Cc1ccc2c(C(=O)N3CCCC3)cc(-c3cnn(C(C)C)c3)nc2c1`, the z-score is -0.36 (inactive). As for `Cc1ccn2cc(C(=O)N(CC(C)C)CC(C)C)nc2c1`, the z-score is -0.515 (inactive). As for `CC1CCCN1C(=O)c1cc(-c2cnn(C(C)C)c2)nc2cc(F)ccc12` (stereo not given), the z-score was -0.72 (inactive). As for `Cc1cccc2c(C(=O)N(C)C(C)C)cc(-c3cnn(C(C)(C)C)c3)nc12`, the z-score is 1.41 (inactive).

`Cc1nsc(NC(=O)N2CCC(N)CC2)n1`: the z-score is 0.04 (inactive). As for `CC(C)CCC(=O)N(C)CCCC1CCCC1`, the z-score was -0.145 (inactive). With `COc1ccc(OC)c(-c2ccc3nc(C)ccc3c2)c1`, the z-score is -1.14 (inactive). Turning to `Cc1cccc(C2CCCN(C(=O)c3cc(C(C)C)no3)C2)c1` (stereo not given), the z-score is 1.05 (inactive).

Turning to `CC(C)c1cc(C(=O)N2CCCC(c3ccccc3)C2)on1` (stereo not given), the z-score is -0.55 (inactive).

Regarding `Cc1cc(Cl)cc2c(=O)n(C(C)Cn3cccn3)cnc12` (stereo not given), the z-score is -0.45 (inactive). Take `CC(Oc1ccc2c(c1)OCO2)C(=O)N(Cc1nccn1C)C(C)C` (stereo not given): the z-score is -0.22 (inactive). As to `CCC1(CO)CCCN(c2ncc(C(F)(F)F)cc2Cl)C1` (stereo not given), the z-score is 2.98 (active).

On to `O=C(C1CCCCCC1)N1CCc2[nH]nc(C3CCC3)c2C1`, for which the z-score was 0.435 (inactive).

Regarding `CC(=O)N[C@@H](CC(C)C)C(=O)N1CCC(n2cc(C(C)(C)N)nn2)CC1`, the z-score is -0.505 (inactive). In the case of `O=c1cc(-c2ccccc2Cl)nc(-c2ccc(CN3CC[C@H](O)C3)cc2)[nH]1`, the z-score is 0.305 (inactive). For the molecule `O=C(CN1CCOC1=O)NCCc1cccc(F)c1`, the z-score is -0.505 (inactive). As for `COC(=O)CCC1CCN(C(=O)CCC(C)C)CC1`, the figure is -0.56 (inactive); as for `CC(CCCC(C)(C)O)CCNCC1CCN(c2ccccc2)C1` (stereo not given), -0.605 (inactive). Take `CN1CCN(C(=O)c2ccc3c(c2)CCO3)CC1=O`: the z-score was 0.07 (inactive). In the case of `Cc1cc(N2CCC(Cn3cc(CN)nn3)CC2)nc(-c2ccccc2O)n1`, the z-score was -1.23 (inactive).

With `CC(C)n1cc(C(=O)N2CCCC(c3ccccc3)C2)cn1` (stereo not given), the z-score is -0.54 (inactive). Consider `Cc1c(C(F)(F)F)nc(-c2ccc(CN3CCN(C)C(=O)C3)cc2)[nH]c1=O`, for which the z-score is -0.5 (inactive). Regarding `CCN(CC)C(=O)c1cc(-c2cnc(C(C)C)nc2)nc2c(C)cccc12`, the z-score is -1.09 (inactive).

With `COc1cc(N2CCCC(c3nc(C(C)C)no3)C2)nc(N)n1` (stereo not given), the z-score is 0.815 (inactive). `Cc1nnc2ccc3nnc(-c4cc(Cl)ccc4OC(C)C)n3n12`: the z-score was -0.5 (inactive). For the molecule `O=C1NCCN(C(=O)c2ccc(F)c(F)c2)C1Cc1ccccc1` (stereo not given), the z-score was -0.495 (inactive).

Source of the values: PubChem BioAssay.
